Measurements: PubChem BioAssay (NCI)
Compounds without any hit were thinned out: in the full panel of roughly 83,000, 20% have a hit.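 Interpretation: 100, growth as untreated; towards 0, rising growth inhibition; 0, no net growth; 0 to -100, cell death. Compounds scoring below 10 were considered active.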 Unmarked numbers belong to inactive results. Activity calls are given as the source filed them.

Experiments:
Experiment in all cases: NCI-60 one-dose screen, 48 h (100 = growth as untreated, 0 = no growth, -100 = all killed)
Settings in all cases: 10 µM
NCI-H23 lung = system: NCI-H23 lung
NCI-H226 lung = system: NCI-H226 lung
NCI-H322M lung = system: NCI-H322M lung
HOP-62 NSCLC = system: HOP-62 NSCLC
NCI-H460 lung = system: NCI-H460 lung
NCI-H522 lung = system: NCI-H522 lung
A549/ATCC NSCLC = system: A549/ATCC NSCLC
786-0 renal = system: 786-0 renal
COLO 205 colon = system: COLO 205 colon
DU-145 prostate = system: DU-145 prostate

Compound	growth (NCI-H23 lung)	growth (NCI-H226 lung)	growth (NCI-H322M lung)	growth (HOP-62 NSCLC)	growth (NCI-H460 lung)	growth (NCI-H522 lung)	growth (A549/ATCC NSCLC)	growth (786-0 renal)	growth (COLO 205 colon)	growth (DU-145 prostate)
Cc1[nH]nc2c1C(c1cnn(C)c1)C(C#N)=C(N)O2 (stereo not given)	101%	105%	96.9%	97.9%	104%	80.4%	96.1%	102%	114%	110%
COc1cc(Nc2ccnc(NCCNc3ccnc4cc(Cl)ccc34)n2)cc(OC)c1	38.2%	55.5%	46.5%	79.2%	27.8%	17.7%	42.9%	35.4%	2.21% (active)	63.9%
c1ccc(CNc2ncnc3scc(-c4cccs4)c23)nc1	53.5%	68.1%	86.3%	65%	77.4%	60.4%	56.6%	79.6%	89.7%	92.1%
CC(=O)n1c(-c2ccc(Cl)c(Cl)c2)cn(-c2ccc(Cl)cc2)c1=O	27.5%	76.2%	69%	-29.1% (active)	3.52% (active)	36.7%	-10.1% (active)	2.32% (active)	-19.2% (active)	0.358% (active)
COc1ccc2c(c1)sc1nc(-c3ccccc3)c(-c3ccc(O)c(OC)c3)n12	88.2%	94.1%	89.7%	79.1%	69.8%	76.4%	64.2%	84.9%	71.4%	107%
Nc1nc(N=Nc2ccc(O)cc2)cc(=O)[nH]1	101%	114%	104%	102%	107%	112%	111%	105%	106%	116%
CN(C)CCN=c1nc2c(c(N)n1-c1ccccc1)c(=S)n(-c1ccccc1)c(=S)n2-c1ccccc1	67.6%	82.3%	58.5%	6.19% (active)	3.8% (active)	34.2%	35.3%	-83.5% (active)	6.65% (active)	45%
COc1ccc2c(c1)sc1nc(-c3ccccc3)c(-c3ccsc3)n12	36%	55.8%	53.4%	36.8%	7.9% (active)	-13.4% (active)	31.1%	57.5%	3.28% (active)	3.69% (active)
CCCCCCCCN(CCCCCCCC)CCCCCCCCCN1CCCc2cc(OC)ccc21	63.4%	89.7%	95.5%	85%	102%	79.4%	97.2%	98.3%	87.8%	105%
C#Cc1ccc(-n2c(/C=C/c3ccc(Cl)c(F)c3)nc3ncccc3c2=O)cc1	18.3%	-74.5% (active)	-25% (active)	-57.6% (active)	-25.8% (active)	-66.7% (active)	-8.32% (active)	7.88% (active)	-90.2% (active)	3.49% (active)
CSCCCNC(=O)c1ccc2c(c1)/C(=C/c1[nH]c(C)cc1C)C(=O)N2	28.6%	41.8%	50.4%	35.5%	30.8%	41%	29.2%	6.49% (active)	31.5%	27.9%
Cc1cc(C)c2c(n1)sc1c(Nc3ccc(Cl)cc3)ncnc12	4.49% (active)	1.79% (active)	32%	5.01% (active)	5.8% (active)	16.1%	18.2%	-3.32% (active)	10.6%	6.73% (active)
O=C1/C(=C\c2ccccc2)CN(C(=O)c2ccccc2F)C/C1=C\c1ccccc1	33.8%	27.9%	74.6%	17.9%	51.6%	-3.31% (active)	53.3%	-40.8% (active)	14.6%	7.15% (active)
COc1ccc(C(=O)/C=C/c2cc(-c3cc(OC)c(OC)c(OC)c3)n[nH]2)cc1	87.3%	53.3%	-6.79% (active)	17.6%	2.79% (active)	-0.12% (active)	34.5%	10.4%	30.5%	26.3%
O=c1c2ccccc2nc(SCCN2CCCCC2)n1CCc1ccccc1	77.5%	101%	97.6%	89%	105%	89.2%	87.9%	86.7%	74.7%	101%
CCOC(=O)CNC(=O)CCCCSc1ncnc2nc[nH]c12	113%	94.5%	173%	96.2%	97%	102%	109%	97.9%	111%	113%
O=C(CC(c1ccccc1)N1CCOCC1)c1ccccc1 (stereo not given)	83.3%	90.8%	96.9%	88.2%	106%	88.5%	97.4%	80.9%	116%	80.3%
COc1ccc2c(c1)N(CCO)C1=C(C(=O)OC1)C2c1ccc(OC)c(OC)c1 (stereo not given)	46.1%	46.7%	61.3%	39%	16.9%	-12.4% (active)	50.4%	42.2%	29.7%	55.6%
O=C(Nc1cccc(-n2cc(-c3ccncc3)c(-c3cc(O)cc(Cl)c3)n2)c1)Nc1ccc(Cl)c(C(F)(F)F)c1	10.5%	41.2%	45%	8.99% (active)	3.75% (active)	-16% (active)	8.81% (active)	-29.8% (active)	63.4%	18.7%
O=C1OCC2=C1C(c1cccc(Cl)c1)c1cc3c(cc1N2CCO)CCC3 (stereo not given)	8.79% (active)	-18.1% (active)	33%	21%	-12.7% (active)	-29.2% (active)	11.7%	18%	-47.1% (active)	-46.2% (active)
CC12O[C@H](C[C@@H](OC(=O)c3ccccc3)[C@H]1O)n1c3ccccc3c3c4c(c5c6ccccc6n2c5c31)C(=O)NC4=O	56.9%	32.3%	83.1%	33.4%	79.6%	66.7%	50.9%	78.7%	46.8%	58.2%
CC(=O)N1C/C(=C/c2ccc(Cl)cc2)C(=O)/C(=C/c2ccc(Cl)cc2)C1	-28% (active)	-39.5% (active)	-9.19% (active)	-29.7% (active)	-14.1% (active)	-66.4% (active)	-24.6% (active)	-59.3% (active)	-48.8% (active)	-30.5% (active)
Nc1nc(-c2ccccc2Cl)cc(-c2ccc(Cl)cc2Cl)n1	75.4%	87.7%	89.5%	76.2%	49.8%	68.5%	52.7%	90.2%	64.9%	91.4%
O=C1OCC2=C1C(c1cccc(Cl)c1)c1cc3c(cc1N2CCO)OCCO3 (stereo not given)	19.6%	-5.85% (active)	35.3%	26.7%	0.852% (active)	-22.4% (active)	13.8%	23.7%	-26.9% (active)	-35.6% (active)
CCOC(=O)c1ccc(NC(=O)Nc2ncc(Cl)cc2Cl)cc1	93.9%	95.3%	99.3%	104%	93.3%	-37.6% (active)	40.7%	92.9%	130%	111%
Nc1c(C(=O)Nc2cccc(F)c2)sc2nc3c(cc12)C(=O)CCC3	41.6%	64.6%	58.8%	69.3%	11.5%	5.31% (active)	27.6%	51.6%	-3.2% (active)	-12.7% (active)
Clc1ccc(-c2cn(-c3ccccc3)c(-c3ccccc3)n2)c(Cl)c1	67.6%	40.7%	-17% (active)	31.6%	-100% (active)	42.6%	-8.47% (active)	-50.3% (active)	-64.3% (active)	-89.7% (active)
